Here are results for 26 molecules from PubChem BioAssay AID1745853 (National Center for Advancing Translational Sciences (NCATS), 2022).

Test in all cases: Primary Screen for Target Class Profiling of Small Molecule Inhibitors of Methyltransferases
Assay [1] addresses Catechol O-methyltransferase (Homo sapiens) (UniProt P21964). The note with it: purified enzyme, MTase-Glo SAH luminescence; activity change, negative = inhibition: at 40 µM, stronger effect = lower value; outcome: 40 uM. In short, it runs like this:
(§1)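 Each enzyme was reacted with SAM and its substrate, with compounds tested once at 40 uM; SAH formed was read by MTase-Glo luminescence.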

Assay [2] concerns the target Glycine N-methyltransferase (Homo sapiens) (UniProt Q14749). The note with it: purified enzyme, MTase-Glo SAH luminescence; measured here: GNMT inhibition; at 40 µM; stronger effect = lower value. In short, it runs like this:
as §1

Assay [3] has as its target Guanidinoacetate N-methyltransferase (Homo sapiens) (UniProt Q14353). The note with it: purified enzyme, MTase-Glo SAH luminescence; measured here: GAMT inhibition; at 40 µM; stronger effect = lower value. In short, it runs like this:
as §1

For assay [4], the target named is Histamine N-methyltransferase (Homo sapiens) (UniProt P50135). The settings on record: purified enzyme, MTase-Glo SAH luminescence; measured here: HNMT inhibition; at 40 µM; stronger effect = lower value. An outline of the steps: as §1
Assay [5] concerns the target Nicotinamide N-methyltransferase (Homo sapiens) (UniProt P40261). The note with it: purified enzyme, MTase-Glo SAH luminescence; measured here: NNMT inhibition; at 40 µM; stronger effect = lower value. In short, it runs like this:
as §1

Assay [6] has as its target Phenylethanolamine N-methyltransferase (Homo sapiens) (UniProt P11086). The settings on record: purified enzyme, MTase-Glo SAH luminescence; measured here: PNMT inhibition; at 40 µM; stronger effect = lower value. An outline of the steps:
as §1

SMILES strings stand for the structures. Values joined by “and” are separate entries in the source; they are usually repeats but may differ in a detail not shown here. Identical values can stand only once. Screen size: about 25,000 compounds; about 970 (3.9%) were called active. Inconclusive results (about 8%) are left out. The rule behind the calls is not given here. This excerpt belongs to a sample that is enriched for actives. Some compounds were tested as several samples or in several runs, with calls that do not always agree.
% is set by controls: 0 for no effect and ±100 for the full control effect.

Chain of Histamine N-methyltransferase (Homo sapiens) (P50135 whole entry, looked up): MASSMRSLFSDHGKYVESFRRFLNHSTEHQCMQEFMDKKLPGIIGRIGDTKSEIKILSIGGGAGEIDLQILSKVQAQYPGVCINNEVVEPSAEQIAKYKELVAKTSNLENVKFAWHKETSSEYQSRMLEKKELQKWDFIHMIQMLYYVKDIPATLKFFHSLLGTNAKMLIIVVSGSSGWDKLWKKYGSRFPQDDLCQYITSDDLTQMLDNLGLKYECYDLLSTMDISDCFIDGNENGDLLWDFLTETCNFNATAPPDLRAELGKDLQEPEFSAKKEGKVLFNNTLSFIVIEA
Chain of Phenylethanolamine N-methyltransferase (Homo sapiens) (P11086 whole entry, looked up): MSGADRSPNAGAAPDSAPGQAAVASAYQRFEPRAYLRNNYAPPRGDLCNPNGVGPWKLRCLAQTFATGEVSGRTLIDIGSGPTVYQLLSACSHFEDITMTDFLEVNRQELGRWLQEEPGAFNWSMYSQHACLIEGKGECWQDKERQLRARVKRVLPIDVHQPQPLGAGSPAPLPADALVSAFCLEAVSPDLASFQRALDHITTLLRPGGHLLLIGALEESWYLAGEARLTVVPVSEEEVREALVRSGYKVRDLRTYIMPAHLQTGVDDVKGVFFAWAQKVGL
Chain of Catechol O-methyltransferase (Homo sapiens) (P21964 whole entry, looked up): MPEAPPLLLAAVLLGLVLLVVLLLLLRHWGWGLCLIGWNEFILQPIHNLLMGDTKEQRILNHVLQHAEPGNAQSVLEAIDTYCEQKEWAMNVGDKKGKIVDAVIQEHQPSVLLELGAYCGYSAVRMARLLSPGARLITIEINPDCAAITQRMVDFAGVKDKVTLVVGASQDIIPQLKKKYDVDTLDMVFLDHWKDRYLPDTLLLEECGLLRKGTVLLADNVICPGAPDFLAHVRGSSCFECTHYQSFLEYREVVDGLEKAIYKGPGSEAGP
Chain of Nicotinamide N-methyltransferase (Homo sapiens) (P40261 whole entry, looked up): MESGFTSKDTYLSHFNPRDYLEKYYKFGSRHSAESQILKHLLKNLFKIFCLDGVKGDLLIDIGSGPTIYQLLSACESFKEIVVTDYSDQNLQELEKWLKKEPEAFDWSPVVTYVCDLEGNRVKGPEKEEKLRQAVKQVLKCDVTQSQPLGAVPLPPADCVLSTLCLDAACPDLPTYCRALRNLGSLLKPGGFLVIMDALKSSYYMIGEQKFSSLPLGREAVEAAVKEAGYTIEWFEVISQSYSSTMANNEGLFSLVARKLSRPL
Chain of Glycine N-methyltransferase (Homo sapiens) (Q14749 whole entry, looked up): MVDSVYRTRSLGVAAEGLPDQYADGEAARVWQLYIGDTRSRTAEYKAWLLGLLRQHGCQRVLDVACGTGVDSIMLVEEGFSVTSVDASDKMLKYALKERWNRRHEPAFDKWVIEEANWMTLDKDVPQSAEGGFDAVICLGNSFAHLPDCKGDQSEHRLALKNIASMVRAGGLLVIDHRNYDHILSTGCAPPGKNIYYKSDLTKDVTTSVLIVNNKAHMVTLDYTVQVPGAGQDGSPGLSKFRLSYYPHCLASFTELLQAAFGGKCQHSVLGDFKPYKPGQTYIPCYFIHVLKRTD

With `C=Cc1ccc(Cn2nc3n(CC(C)C)c(=O)c4ccc(C(=O)NC(C)CC)cc4n3c2=O)cc1` (stereo unspecified), the activity change, negative = inhibition in assay [1] was 2.79% (inactive); in assay [2] it was 4.48%; in assay [3], 0%; in assay [4], 10.7%; in assay [5] it was -0.533%; in assay [6] it was 5.38%.
For `CN(C)c1cc2c(Nc3ccc4c(cnn4Cc4ccccc4)c3)ncnc2cn1`, the activity change, negative = inhibition in assay [1] is -13.2% (active) and -7.52% (inactive); in assay [2] it was -7.53% and -14.5%; in assay [3], 10.1% and 6.13%; in assay [4] it was 1.63% and -3.02%; in assay [5], -17% and -13.5%; in assay [6], -62.6% and -40%.
In the case of `COC1CCN(CC2CCCCCN2C(=O)NCc2ccc(F)cc2)CC1` (stereo unspecified), the activity change, negative = inhibition was 0.269% (inactive) in assay [1]; -0.541% in assay [2]; -1.47% in assay [3]; 0.992% in assay [4]; 0.892% in assay [5]; -1.43% in assay [6].
For the molecule `Cc1ccc(N2C(=O)c3cc(-c4ccco4)nn3CC2(C)C(=O)NC2CCCCC2)cc1Cl` (stereo unspecified), the activity change, negative = inhibition in assay [1] was -4.47% (inactive); in assay [2], -10.8%; in assay [3], 2.7%; in assay [4], -6.61%; in assay [5], -7.94%; in assay [6], -7.34%.
`Cc1ccc(Cn2c(=O)c3ccccc3n3c(CCC(=O)NCc4ccc5c(c4)OCO5)nnc23)cc1`: the activity change, negative = inhibition in assay [1] is -5.97% (inactive); in assay [2], -13.5%; in assay [3], 2.22%; in assay [4], -2.65%; in assay [5], -2.38%; in assay [6], -7.16%.
`CC(C)Cn1c(=O)c2ccccc2n2c(CCC(=O)N3CCN(c4cccc(Cl)c4)CC3)nnc12`: the activity change, negative = inhibition in assay [1] was -9.54% (active); in assay [2] it was -27.4%; in assay [3] it was -4.12%; in assay [4], -10.4%; in assay [5], -53.7%; in assay [6], -12.4%.
Take `CCc1ccc(S(=O)(=O)c2nnn3c2nc(N2CCCCC2)c2ccccc23)cc1`: the activity change, negative = inhibition in assay [1] is 3.62% (inactive); in assay [2], 0.777%; in assay [3], 0%; in assay [4], 6.93%; in assay [5], -3.24%; in assay [6] it was -1.25%.
As for `COc1cc(N)c(Cl)cc1C(=O)NC[C@@H]1CCN2CCC[C@@H]12`, the activity change, negative = inhibition was -17.2% (inactive) in assay [1]; -4.41% in assay [2]; -14.1% in assay [3]; -11.2% in assay [4]; -21.4% in assay [5]; -18.4% in assay [6].
On to `CC(C)CCn1c(=O)c2ccc(C(=O)NC(C)C)cc2n2c(=O)n(CC(=O)Nc3ccccc3)nc12`, for which the activity change, negative = inhibition is 3.2% (inactive) in assay [1]; 2.47% in assay [2]; 0% in assay [3]; -0.014% in assay [4]; 2.58% in assay [5]; 3.82% in assay [6].
Take `C=CCn1c(=O)c2ccc(C(=O)NC(C)C)cc2n2c(=O)n(CC(=O)NCc3ccccc3)nc12`: the activity change, negative = inhibition in assay [1] is 0.329% (inactive); in assay [2] it was 7.7%; in assay [3], 1.61%; in assay [4] it was 12.5%; in assay [5], 0.93%; in assay [6] it was 4.28%.
As to `COc1ccccc1CNC(=O)c1nn(CC2CC2)c2c1CNCC2`, the activity change, negative = inhibition in assay [1] was -8.87% (inactive); in assay [2], -6.08%; in assay [3], -7.04%; in assay [4] it was -9.87%; in assay [5], -14.1%; in assay [6] it was -12.2%.
`O=C1Nc2ccc(O)cc2O[C@H]1O[C@@H]1O[C@H](CO)[C@@H](O)[C@H](O)[C@H]1O`: the activity change, negative = inhibition in assay [1] was 2.34% (inactive); in assay [2] it was 1.1%; in assay [3], 7.9%; in assay [4] it was 2.99%; in assay [5] it was -5.97%; in assay [6], 2.07%.
For the molecule `CCCc1sc(NC(=O)C[C@H]2NC(=O)c3ccccc3NC2=O)nc1C(=O)OC`, the activity change, negative = inhibition in assay [1] is -0.596% (active); in assay [2], -52%; in assay [3] it was 0.55%; in assay [4], -1.11%; in assay [5], -24.7%; in assay [6] it was -7.16%.
Take `Cc1nc2c(c(-c3ccc(O)cc3)n1)CN(C(=O)c1ccccc1C)CCC2`: the activity change, negative = inhibition in assay [1] was -2.56% (inactive); in assay [2], -6.74%; in assay [3] it was -3.52%; in assay [4], -0.862%; in assay [5], -11.6%; in assay [6], -8.96%.
For `COC(=O)c1ncn2c1C(=O)N(Cc1cc(OC)ccc1OC)C(C)(C(=O)NCc1ccccc1)C2` (stereo unspecified), the activity change, negative = inhibition in assay [1] is -9.56% (inactive); in assay [2] it was -4.3%; in assay [3] it was 3.99%; in assay [4], -2.02%; in assay [5], -4.11%; in assay [6], -4.82%.
With `CN1C(=O)C2(CCN(Cc3cccn3C)C2)c2ccccc21` (stereo unspecified), the activity change, negative = inhibition in assay [1] is -4.01% (inactive); in assay [2], -11.7%; in assay [3] it was -5.16%; in assay [4], -17.5%; in assay [5] it was -15.9%; in assay [6], -0.794%.
Take `CCn1c(=O)n(CC)c2cc(S(=O)(=O)Nc3ccc(Br)c(C)c3)c(Cl)cc21`: the activity change, negative = inhibition in assay [1] was -4.03% (inactive); in assay [2] it was -3.14%; in assay [3] it was 3.91%; in assay [4], -0.387%; in assay [5], -1.18%; in assay [6] it was -4.27%.
In the case of `Cc1c(NS(=O)(=O)c2cccc3c2C(=O)c2ccccc2C3=O)c(=O)n(-c2ccccc2)n1C`, the activity change, negative = inhibition is -6.91% (inactive) in assay [1]; -20.9% in assay [2]; 3.01% in assay [3]; -5.26% in assay [4]; -8.5% in assay [5]; -27% in assay [6].
As for `CCOc1ccc(N2C(=O)c3cc(-c4ccc(OC)cc4)nn3CC2(C)C(=O)NCc2ccccc2OC)cc1` (stereo unspecified), the activity change, negative = inhibition in assay [1] was 4.86% (inactive); in assay [2] it was 7.45%; in assay [3], 4.82%; in assay [4] it was 9.26%; in assay [5] it was 5.96%; in assay [6], 0.163%.
As to `COc1ccc(C2Cn3nnc(-c4noc(C5CCC5)n4)c3CO2)cc1` (stereo unspecified), the activity change, negative = inhibition in assay [1] is -14.4% (inactive); in assay [2] it was -9.87%; in assay [3], -9.12%; in assay [4], -7.42%; in assay [5] it was -17.1%; in assay [6], -12.5%.
For `CCC1CCCCN1C(=O)Cn1c(=O)oc2cc(S(=O)(=O)N3CCCC3)ccc21` (stereo unspecified), the activity change, negative = inhibition in assay [1] is 1.3% (inactive); in assay [2], -2.17%; in assay [3], 1.65%; in assay [4], -2.01%; in assay [5] it was 0.211%; in assay [6], -0.075%.
Turning to `COc1ccc(CCN2C(=O)c3ccc(-c4ccco4)n3CC2(C)C(=O)NCc2ccc(Cl)cc2)cc1OC` (stereo unspecified), the activity change, negative = inhibition is 0.852% (inactive) in assay [1]; -6.96% in assay [2]; 1.72% in assay [3]; 2.32% in assay [4]; -28.2% in assay [5]; -1.05% in assay [6].
On to `CCC(C)C(=O)OC1C(C)C2(O)C(C=C(CO)CC3(O)C(=O)C(C)=CC32)C2C(C)(C)C12OC(=O)C(C)C` (stereo unspecified), for which the activity change, negative = inhibition in assay [1] was -2.75% (inactive); in assay [2] it was -4.22%; in assay [3], -5.2%; in assay [4], -3.1%; in assay [5], -15.7%; in assay [6] it was -0.901%.
`CCOCCCN1C(=O)c2cc3ccccc3n2CC1(C)C(=O)NCCC(C)C` (stereo unspecified): the activity change, negative = inhibition in assay [1] is 4% (inactive); in assay [2] it was 6.59%; in assay [3], 4.89%; in assay [4], 8.93%; in assay [5] it was 10.6%; in assay [6] it was 0.52%.
Take `Cc1ccc(N2C(=O)c3cc4sccc4n3CC2(C)C(=O)NC2CCCCC2C)cc1` (stereo unspecified): the activity change, negative = inhibition in assay [1] was -3.6% (inactive); in assay [2], -2.03%; in assay [3], 1.51%; in assay [4] it was -1.92%; in assay [5], -1.16%; in assay [6], -6.83%.
In the case of `COc1ccccc1CN1C(=O)c2cc3sccc3n2CC1(C)C(=O)NC1CCCC(C)C1C` (stereo unspecified), the activity change, negative = inhibition was 4.18% (inactive) in assay [1]; 1.88% in assay [2]; 0% in assay [3]; 3.67% in assay [4]; -3.12% in assay [5]; 1.29% in assay [6].
